Test results from ChEMBL document CHEMBL3988442, “University of Dundee, Small-Polar-MMV Screening Library” (2021).

How the values were obtained:
[1] = biological target: T1, Aspartate--tRNA(Asp/Asn) ligase (Mycobacterium tuberculosis (strain ATCC 25618 / H37Rv)) (UniProt P9WFW3); experiment: Assay for Asp RNA synthetase-1 from Mycobacterium tuberculosis; assay type: functional; parameters: scale not given: direction of the effect not stated beside the values; details: 30 µM; note: in the data most compounds retested in dose-response had high values
T1 sequence (whole entry): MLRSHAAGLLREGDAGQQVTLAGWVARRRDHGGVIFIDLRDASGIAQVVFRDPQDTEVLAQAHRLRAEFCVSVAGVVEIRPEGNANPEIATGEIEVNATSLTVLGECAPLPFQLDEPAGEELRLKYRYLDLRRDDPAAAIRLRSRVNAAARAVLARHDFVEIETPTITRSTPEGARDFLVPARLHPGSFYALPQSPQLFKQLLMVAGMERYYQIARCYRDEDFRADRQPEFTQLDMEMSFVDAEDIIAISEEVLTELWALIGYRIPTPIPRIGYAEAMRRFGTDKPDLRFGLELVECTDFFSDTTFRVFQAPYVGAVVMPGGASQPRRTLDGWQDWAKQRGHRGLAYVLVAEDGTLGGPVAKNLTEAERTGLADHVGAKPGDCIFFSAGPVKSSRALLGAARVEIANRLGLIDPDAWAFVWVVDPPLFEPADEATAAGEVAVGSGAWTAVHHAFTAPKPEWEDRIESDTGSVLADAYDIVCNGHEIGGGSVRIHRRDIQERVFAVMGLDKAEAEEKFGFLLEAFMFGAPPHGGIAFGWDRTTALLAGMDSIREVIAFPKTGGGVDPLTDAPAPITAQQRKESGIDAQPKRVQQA

[2] = biological target: Shiga toxin 2 (Escherichia coli O157:H7) (UniProt P09385+P09386); experiment: E. coli 0.157:H7 Shiga Toxin SOP - stx2 screening assay; assay type: functional; parameters: scale not given: direction of the effect not stated beside the values; details: 30 µM

Structure (SMILES) | Percent Effect [1] | Percent Effect [2]
COc1cc(OC)c(C2Nc3cc(Cl)ccc3C3=NCCN32)cc1OC (configuration not stated) | -6.02% | -48.2%
CN(Cc1ccc(Cl)s1)C1CCCN(c2cccnn2)C1 (configuration not stated) | 2.31% | -15%
Cc1cc(CN(C)C(=O)NCC(C)N2CCc3ccccc32)no1 (configuration not stated) | -1.27% | -6.14%
COCCN1C[C@@H]2CN(Cc3cccc(F)c3)CCC[C@]2(C(=O)O)C1 | 6.95% | -10.4%
O=C1NC2(CCN(C(=O)c3ccccc3)CC2)CC1c1cccnc1 (configuration not stated) | -4.95% | -5.71%
CC(C)c1nc(C2CCCN(C(=O)CCn3ccnc3)C2)no1 (configuration not stated) | 5.96% | 3.56%
O=S1(=O)CCN(Cc2cccnc2)[C@H]2CCN(c3ncccn3)CC[C@H]21 | 1.96% | -36.2%
O=C(c1ccc(C2CCCO2)s1)N1CCN(c2ccccc2F)CC1 (configuration not stated) | 1.1% | -30.2%
O=C(NCc1cc[nH]n1)NCC(c1ccc(F)cc1)N1CCOCC1 (configuration not stated) | -0.433% | -14.2%
Cc1nnc(N2CC[C@H]3C[C@H](C(=O)N4CCOCC4)O[C@H]3C2)s1 | 3.25% | -4.69%
CC(O)CN1CCC(CNCc2cccc(OC(C)C)c2)CC1 (configuration not stated) | 3.21% | -10.6%
CC(C)Cc1noc(CN2CCN(C(=O)c3cccc(F)c3)CC2)n1 | -0.41% | -17.7%
COc1ccc(C)cc1NC(=O)Nc1cnc(N2CCN(C)CC2)nc1 | 0.539% | -18.8%
CCc1nnc(CNCC2CCN(CC(O)c3ccccc3)CC2)o1 (configuration not stated) | -2.95% | -40.8%
COc1ccc(C(O)CNC(=O)Nc2cc(C)nn2C)cc1 (configuration not stated) | -1.41% | 26.8%
Cc1nccn1C1CCCN(C(=O)c2ccc3c(c2)COC3)C1 (configuration not stated) | -1.72% | -16.7%
CN(C)C(=O)CCCNC(=O)C(c1cccc(F)c1)N(C)C (configuration not stated) | -1.57% | -24.8%
O=C(NCc1csc(Br)c1)c1ccc(=O)[nH]n1 | -0.83% | -13.6%
COc1ccccc1CN(C)C(=O)c1cc(CN2CCC(O)CC2)on1 | 3.59% | -16.2%
CCc1nc(CN(C(C)=O)C2CCN(Cc3cnc(C)cn3)C2)no1 (configuration not stated) | -0.742% | -16.6%
O=C(Cc1ccc2c(c1)OCCO2)NCCc1nnc2n1CCC2 | 6.11% | 15.8%
CC(C)c1ncncc1C(=O)N1CCN(Cc2cscn2)CC1 | -2.56% | -22.9%
Cc1nc(CN2CCCC(N(C)CCc3cccs3)C2)no1 (configuration not stated) | -3.43% | 25.8%

Structure (SMILES) | Percent Effect [1] | Percent Effect [2]
CC(=O)N1C[C@@H](c2ccsc2)[C@@H]2CN(Cc3ccccc3)CC[C@@H]21 | 2.13% | -20.6%
Cc1c[nH]c(CN(C)C(=O)C2CC(=O)N(Cc3ccncc3)C2)n1 (configuration not stated) | 2.33% | -32.5%
COCC1CN(Cc2ccncc2)Cc2nnn(CC3CC3)c21 (configuration not stated) | 0.981% | -28.3%
CC(C)COCC1CN(Cc2ccc3c(c2)OCO3)Cc2ncn(C)c21 (configuration not stated) | 2.63% | -19.1%
CC(C(=O)NCc1ccnc(N2CCN(C)CC2)c1)n1cccn1 (configuration not stated) | -3.86% | 6%
COc1cccc(-n2nnc(C(=O)N3CCCC3)c2C)c1 | -2.63% | 5.03%
CCC(C)NC(=O)Nc1ccc(CN2CCOC2=O)cc1 (configuration not stated) | -0.167% | -47.4%
CN(C)c1ncccc1CNC(=O)N1CCCC1c1ccsc1 (configuration not stated) | 2.25% | 5.76%
O=C(NC1(c2cccc(F)c2)CCOCC1)c1ccoc1 | 2.05% | -19.4%
Cc1cccc(-c2nc(CN3CCc4cnc(C)nc4C3)no2)c1 | 4.76% | 6.99%
CC(C)CN1C[C@H]2CCN(Cc3cccnc3)CC[C@H]2S1(=O)=O | -4.32% | 4.22%
Cn1ncc(NCc2cccc(COC(C)(C)C)c2)c(Cl)c1=O | -4.13% | 12%
COC(=O)CC(c1cnn(C)c1)c1oc(C)cc(=O)c1O (configuration not stated) | -0.166% | -13.2%
CC(C)c1ncc(S(C)(=O)=O)c(C2CCCNC2)n1 (configuration not stated) | -1.91% | 10.4%
CN1CCN(C(=O)NC2CC2)Cc2cccnc21 | 8.44% | -32.5%
Fc1cccnc1CN1CCCCC1c1ccn2ccnc2n1 (configuration not stated) | 1.4% | -17.1%
COC(=O)CN(C)C1CCc2ccccc21 (configuration not stated) | -6.57% | 28.1%
COc1ccccc1CCN(C)C(=O)NC(C)c1nncn1C (configuration not stated) | -4.13% | 1.17%
Cc1cc(C)n(C2CCCN(C(=O)c3cc(C4CC4)on3)C2)n1 (configuration not stated) | -7.81% | -32.5%
Cc1occc1C(=O)N1CCC[C@]2(C[C@@H](OCc3ccncc3)CO2)C1 | 6.93% | -29.1%
CCOc1ccc(N2CCCN=C2NC(=O)c2cccc(Cl)c2)cc1 | 9.12% | -69.6%
Cc1ccccc1-c1cc(C(=O)NCCN2CCCS2(=O)=O)[nH]n1 | -2.39% | -11.4%
Cc1nc(C)c(C(=O)NCCNc2ncccc2C#N)s1 | 0.324% | -20.6%
